Eight compounds from PubChem BioAssay (EPA / NIEHS) can be followed below.

Assay [1] is described as follows: BSK_3C_TissueFactor: BioMAP Diversity Plus: 3C Assay for Tissue Factor Biomarker Activity (AID 2282997). Conditions: BioMAP 3C HUVEC, tissue factor biomarker readout; actives raise or lower the signal. The procedure, abridged:
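HUVEC, 3C system, 24 h post-dose; Tissue Factor by ELISA; bidirectional fit vs DMSO baseline.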

Assay [2] in a line: BSK_3C_uPAR: BioMAP Diversity Plus: 3C Assay for Urokinase-type plasminogen activator receptor (uPAR) Biomarker Activity (AID 2282998). The note with it: BioMAP 3C HUVEC, uPAR biomarker ELISA; actives raise or lower the signal. The procedure, abridged: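 ELISA readout of uPAR on human vascular endothelium (umbilical vein primary cells), taken 24 h after chemical dosing. Increases and decreases are both fitted relative to DMSO vehicle.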

Assay [3] is described as follows: BSK_3C_VCAM1: BioMAP Diversity Plus: 3C Assay for Vascular cell adhesion molecule 1 (VCAM1) Biomarker Activity (AID 2282999). The note with it: BioMAP 3C HUVEC, VCAM1 ELISA, cytokine-stimulated; actives raise or lower the signal. The procedure, abridged: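 HUVEC primary cells, 24 h compound exposure; VCAM-1 by ELISA; gain/loss of signal fitted bidirectionally vs DMSO baseline.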
(An ELISA detects its analyte on a solid surface through an enzyme-linked reagent.)

The nature of assay [4]: BSK_4H_Eotaxin3: BioMAP Diversity Plus: 4H Assay for Eotaxin 3 Biomarker Activity (AID 2283000).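 As to outcome: CCL26 protein level quantified by ELISA in parallel with SRB cytotoxicity check.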 The note with it: primary human endothelial cells (HUVEC); actives raise or lower the signal. A digest of the protocol:
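Readout is Eotaxin-3 (CCL26) level by ELISA in primary human umbilical vein endothelial cells harvested 24 h after chemical exposure; activity fitted in both directions against DMSO control.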

Assay [5] can be described thus: BSK_3C_Proliferation: Cell Proliferation Assessment in the BioMAP Diversity Plus: 3C Assay (AID 2283006).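 As to AC50: potency may reflect either rise or fall in cell number versus DMSO.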 Conditions: primary human endothelial cells (HUVEC). The procedure, abridged:
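Cells (human umbilical vein endothelial, sub-confluent) receive test chemical; after 48 h they are fixed in 10% trichloroacetic acid, stained with 0.1% SRB and read at 560 nm. Activity is referenced to DMSO, fitting increases and decreases.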

Read-out in assay [6]: E-selectin (Homo sapiens) (UniProt P16581)
Nature of the assay: BSK_3C_Eselectin: BioMAP Diversity Plus: 3C Assay for Eselectin Biomarker Activity (AID 2283015).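 As to outcome: cell surface E-selectin protein quantified by ELISA 24 h after dosing.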 The note with it: primary human endothelial cells (HUVEC); actives raise or lower the signal. The procedure, abridged: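 HUVEC, 3C stimulation; compound exposure 24 h; E-selectin by ELISA; gain- or loss-of-signal fitted bidirectionally vs DMSO baseline.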

Read-out in assay [7]: Interleukin-1 alpha (IL1a), IL1A (gene 3552)
The assay is described as follows: BSK_BE3C_IL1a: BioMAP Diversity Plus: BE3C Assay for Interleukin-1 alpha (IL1a) Biomarker Activity (AID 2283016). Conditions: primary human bronchial epithelial cells; actives raise or lower the signal. The procedure, abridged: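 Signal from IL-1a ELISA, taken 24 h after chemical dosing of human bronchial epithelial cells, is compared with DMSO as baseline using bidirectional curve fitting.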

Read-out in assay [8]: Monocyte Chemoattractant Protein-1 (MCP1), CCL2 (gene 6347)
Nature of the assay: BSK_4H_MCP1: BioMAP Diversity Plus: 4H Assay for Monocyte Chemoattractant Protein-1 (MCP1) Biomarker Activity (AID 2283018). The note with it: primary human endothelial cells (HUVEC); actives raise or lower the signal. The procedure, abridged: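 Endothelial cells from umbilical vein were treated with test chemical, then after 24 h MCP-1 levels were quantified by ELISA; endpoint values came from bidirectional fitting with DMSO as baseline of activity.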

Read-out in assay [9]: Human Leukocyte Antigen - DR isotype (HLADR), HLA-DRA (gene 3122)
Nature of the assay: BSK_3C_HLADR: BioMAP Diversity Plus: 3C Assay for Human Leukocyte Antigen - DR isotype (HLADR) Biomarker Activity (AID 2283019).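 As to outcome: ELISA of cell-surface HLA-DR on HUVEC 24 h after dosing.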 The note with it: primary human endothelial cells (HUVEC); actives raise or lower the signal. The procedure, abridged:
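HUVEC, 3C stimulation, 24 h post-dose; HLA-DR by ELISA; bidirectional curve fit vs DMSO baseline; gain or loss of signal scored.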

Read-out in assay [10]: Interleukin-8 (IL8), CXCL8 (gene 3576)
The assay is described as follows: BSK_3C_IL8: BioMAP Diversity Plus: 3C Assay for Interleukin-8 (IL8) Biomarker Activity (AID 2283020). The note with it: primary human endothelial cells (HUVEC); actives raise or lower the signal. A digest of the protocol: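 Endothelial primary cells of human umbilical vein origin are dosed with chemical; after 24 h the IL-8 biomarker is measured by ELISA, and concentration–response is fitted in both directions versus DMSO.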

Read-out in assay [11]: Monokine induced gamma interferon (MIG), CXCL9 (gene 4283)
The assay is described as follows: BSK_3C_MIG: BioMAP Diversity Plus: 3C Assay for Monokine induced gamma interferon (MIG) Biomarker Activity (AID 2283021).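 As to AC50: MIG protein level measured by immunoassay in the treated endothelial cultures.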 Conditions: primary human endothelial cells (HUVEC); actives raise or lower the signal. A digest of the protocol:
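Endothelial primary cells (human umbilical vein) are dosed with test chemical in the 3C system. MIG levels are measured by ELISA at 24 h and fitted in both directions relative to DMSO.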

A short description of assay [12]: BSK_3C_SRB: Viability Assessment in the BioMAP Diversity Plus: 3C Assay (AID 2283023).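 Also: cells read 24 h after compound dosing; fitted both ways against DMSO so a hit may be signal rise or drop.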 Conditions: primary human endothelial cells (HUVEC). A digest of the protocol: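 HUVEC, 24 h post-dose; 10% TCA fix, 0.1% SRB stain, A560 nm. Bidirectional curve fit vs DMSO negative control.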
Read-out in assay [13]: Matrix Metallopeptidase 1 (MMP1), MMP1 (gene 4312)
The assay is described as follows: BSK_BE3C_MMP1: BioMAP Diversity Plus: BE3C Assay for Matrix Metallopeptidase 1 (MMP1) Biomarker Activity (AID 2283024). Conditions: primary human bronchial epithelial cells; actives raise or lower the signal. A digest of the protocol: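 MMP1 signal, measured by ELISA after a 24 h chemical exposure of human primary bronchial epithelial cells, is analysed with bidirectional fitting using DMSO as negative control.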

Assay [14] in a line: BSK_4H_SRB: Viability Assessment in the BioMAP Diversity Plus: 4H Assay (AID 2283027).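 Also: cells exposed to compound for 24 h before staining.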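 As to AC50: curves fitted both ways versus DMSO so AC50 may be loss or gain.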 The note with it: primary human endothelial cells (HUVEC). The procedure, abridged: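 HUVEC, 24 h post-dose; 10% TCA fix, 0.1% SRB stain, A560 nm. Total protein = overt cytotoxicity, parallel to biomarker read. Bidirectional fit vs DMSO baseline.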
A short description of assay [15]: BSK_BE3C_SRB: Viability Assessment in the BioMAP Diversity Plus: BE3C Assay (AID 2283028). The note with it: primary human bronchial epithelial cells. The procedure, abridged:
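Primary human bronchial epithelium; chemical dosing, 24 h; 10% TCA fix, 0.1% SRB stain, A560; bidirectional fit vs DMSO baseline.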

Read-out in assay [16]: Monokine induced gamma interferon (MIG), CXCL9 (gene 4283)
The assay is described as follows: BSK_hDFCGF_MIG: BioMAP Diversity Plus: hDFCGF Assay for Monokine induced gamma interferon (MIG) Biomarker Activity (AID 2283063). The note with it: primary human foreskin fibroblasts; actives raise or lower the signal. A digest of the protocol: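 Fibroblasts (human foreskin, primary) dosed, 24 h, MIG by ELISA; fit bidirectional vs DMSO.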

Read-out in assay [17]: Matrix Metallopeptidase 1 (MMP1), MMP1 (gene 4312)
The assay is described as follows: BSK_hDFCGF_MMP1: BioMAP Diversity Plus: hDFCGF Assay for Matrix Metallopeptidase 1 (MMP1) Biomarker Activity (AID 2283064). The note with it: primary human foreskin fibroblasts; actives raise or lower the signal. A digest of the protocol: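 ELISA read-out of MMP1 from human foreskin fibroblasts (primary skin cells), 24 h post-dose. Gain or loss of signal was fitted bidirectionally versus DMSO negative control; cytotoxicity was checked by SRB in parallel cultures.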

Read-out in assay [18]: E-selectin (Homo sapiens) (UniProt P16581)
The assay is described as follows: BSK_SAg_Eselectin: BioMAP Diversity Plus: SAg Assay for Eselectin Biomarker Activity (AID 2283091). Conditions: primary human HUVEC with PBMC; actives raise or lower the signal. The procedure, abridged:
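E-selectin ELISA readout at 24 h post-dosing in human umbilical vein endothelial cell/PBMC co-culture; gain or loss of signal fitted relative to DMSO baseline.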

Read-out in assay [19]: Interleukin-8 (IL8), CXCL8 (gene 3576)
The assay is described as follows: BSK_SAg_IL8: BioMAP Diversity Plus: SAg Assay for Interleukin-8 (IL8) Biomarker Activity (AID 2283094). Conditions: primary human HUVEC with PBMC; actives raise or lower the signal. The procedure, abridged: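 Chemicals were dosed onto a human endothelial–PBMC co-culture, and IL-8 was quantified by ELISA after 24 h. Both increases and decreases were fitted relative to DMSO.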

Assay [20] has as its target Retinoic acid receptor RXR-alpha (Homo sapiens) (UniProt P19793). The assay is described as follows: OT_NURR1_NURR1RXRa_0480: Odyssey Thera (OT) 8-hour HEK293T Protein Complementation Assay for Nurr1/retinoid X receptor (RXR) (AID 2283385; active = hit-call score of the fitted dose curve at least 0.9, where 1 is the maximum). The procedure, abridged: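 Interaction of bait and prey reconstitutes a functional reporter, whose fluorescence was measured in HEK293T cells dosed with compound for 8 hours. Signal gain relative to DMSO defined the single endpoint.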

What is called AC50 is the concentration giving half of the maximal activity seen.

Inconclusive results are not listed. The source made the active and inactive calls. The calls were made as follows, unless noted: active = hit-call score of the fitted dose curve at least 0.9, where 1 is the maximum; inactive = score below 0.9.

E-selectin (Homo sapiens), sequence (P16581 whole entry, looked up): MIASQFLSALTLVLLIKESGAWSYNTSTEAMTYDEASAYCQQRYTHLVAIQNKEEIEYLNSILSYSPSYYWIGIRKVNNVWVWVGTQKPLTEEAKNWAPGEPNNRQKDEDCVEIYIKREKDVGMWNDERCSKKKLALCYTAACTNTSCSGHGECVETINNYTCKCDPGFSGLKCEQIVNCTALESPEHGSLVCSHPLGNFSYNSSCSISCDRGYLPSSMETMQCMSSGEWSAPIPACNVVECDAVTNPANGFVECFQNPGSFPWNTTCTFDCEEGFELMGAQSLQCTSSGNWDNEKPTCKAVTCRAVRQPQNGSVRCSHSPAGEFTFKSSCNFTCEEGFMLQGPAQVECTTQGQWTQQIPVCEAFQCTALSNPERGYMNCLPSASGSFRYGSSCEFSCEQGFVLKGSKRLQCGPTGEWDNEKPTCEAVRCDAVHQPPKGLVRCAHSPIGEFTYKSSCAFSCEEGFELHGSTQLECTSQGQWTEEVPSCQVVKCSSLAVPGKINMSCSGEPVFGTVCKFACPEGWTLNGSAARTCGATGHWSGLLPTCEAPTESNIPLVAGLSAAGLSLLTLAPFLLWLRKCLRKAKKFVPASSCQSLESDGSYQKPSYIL
Retinoic acid receptor RXR-alpha (Homo sapiens), sequence (P19793 whole entry, looked up): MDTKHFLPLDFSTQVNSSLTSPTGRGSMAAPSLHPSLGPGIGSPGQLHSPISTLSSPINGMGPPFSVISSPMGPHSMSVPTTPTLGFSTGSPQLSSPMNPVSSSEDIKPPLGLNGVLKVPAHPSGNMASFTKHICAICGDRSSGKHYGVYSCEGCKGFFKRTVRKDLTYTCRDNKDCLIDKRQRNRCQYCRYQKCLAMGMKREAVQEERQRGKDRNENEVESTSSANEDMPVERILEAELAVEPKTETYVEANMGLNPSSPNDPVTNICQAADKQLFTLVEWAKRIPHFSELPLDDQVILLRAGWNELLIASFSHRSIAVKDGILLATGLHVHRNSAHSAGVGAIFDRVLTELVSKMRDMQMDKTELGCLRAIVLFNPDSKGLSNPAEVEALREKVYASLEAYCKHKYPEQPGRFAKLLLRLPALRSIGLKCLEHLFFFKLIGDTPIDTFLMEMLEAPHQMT

Take `Cc1cccnc1`: the outcome in [1], in assay [2], in assay [3], in [4], in assay [5] and in assay [6] was inactive. The outcome in assay [7], in assay [8], in assay [9], in [10], in [11] and in [12] was inactive. For the same compound, the outcome in assay [13], in assay [14], in [15], in assay [16], in [17] and in assay [18] was inactive. Moreover, in assay [19], the result was inactive.
For the compound `C[Si](C)(C)O[Si](C)(C)O[Si](C)(C)C`, the result in assay [20] was inactive.
Still for that read-out and setting: in the case of `C1=CCC=C1` it was “inactive”.
Turning to `CCCCCCCCCCC1CO1` (stereo not given), the AC50 in assay [1] is 30.8 µM (active); in assay [2], 33.7 µM (active); in [3] it was 34.8 µM (active); in assay [4], 36.9 µM (active); in assay [5], 14.7 µM (active); in assay [6], 34.8 µM (active). Also, the half-maximal activity concentration (AC50) was 31.5 µM (active) in assay [7]; 33.8 µM (active) in assay [8]; 28.6 µM (active) in assay [9]; 32.8 µM (active) in assay [10]; 34.4 µM (active) in assay [11]; 35.2 µM (active) in assay [12]. Also, the AC50 in assay [14] was 30 µM (active); in assay [16] it was 30.3 µM (active); in [17], 20 µM (active); in assay [18] it was 20 µM (active). The result in assay [13], in [15] and in assay [19] was inactive.
For `Nc1ccc(S(=O)(=O)Nc2cnc3ccccc3n2)cc1`, the call in [20] was inactive.
In the case of `CN(C)CCC(c1ccc(Cl)cc1)c1ccccn1` (stereo not given), the outcome in [1], in assay [2], in [3], in assay [4], in [5] and in assay [6] was inactive. In addition, the result in assay [7], in assay [9], in assay [10], in [11], in [12] and in assay [13] was inactive. The result in [14], in [15], in assay [16], in [17], in assay [18] and in [19] was inactive. In [8], the AC50 is 12 µM (active).
Take `F[B-](F)(F)F`: the compound was called inactive in assay [20].
In the case of `CN(C)c1ccc(C(c2ccccc2)c2ccc(N(C)C)cc2)cc1`, the half-maximal activity concentration (AC50) in [1] was 2 µM (active); in assay [3], 20 µM (active); in assay [4], 8.42 µM (active); in [5] it was 2.81 µM (active); in assay [6], 3.29 µM (active); in assay [7] it was 5.43 µM (active). In addition, the AC50 in assay [8] is 4.5 µM (active); in assay [9] it was 9.37 µM (active); in [10], 5.43 µM (active); in [12], 9.62 µM (active); in assay [13], 5.54 µM (active); in [14], 4.33 µM (active). Also, the values for the concentration at half-maximal activity (AC50) in assay [18] and in assay [19] were 11.3 µM (active) and 8.09 µM (active), respectively. The result in assay [2], in assay [11], in assay [15], in assay [16] and in assay [17] was inactive.
